Experimental data from PubChem BioAssay.

Experiment: E. coli DRC41 culture turbidity changes, primary screen, E. coli filamentation inducer project, strain DRC41, OD650, 48 h (AID 1152);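 further: E. coli MC1000 strain DRC41 lacking acrAB efflux pump and sulA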
Conditions: E. coli DRC41 (acrAB sulA), higher = more signal, called active from +8 up or from −8 down

z-score, inactive:
CCCCC(=C=CC[C@@H](O)c1cccc(OCCO)c1)CCO 0.896
C=CCOC(=O)[C@@H]1[C@H]2C(=O)O[C@H](c3ccccc3)[C@H](c3ccccc3)N2[C@H](c2ccc(OCCOC(=O)[C@H]3C[C@H]4C(=O)NCC(=O)N4[C@H]3c3ccc(O)cc3)cc2)[C@@]12C(=O)Nc1ccc(I)cc12 -0.707
CN1C=C(C(=O)OCCS(C)(=O)=O)C(C(=O)OCCS(C)(=O)=O)=CC(CCCO)=CC1c1ccc(CN2CCCC2)cc1 (stereo unspecified) 0.0837
COCCOC(=O)N1C(=O)[C@@]2(c3cc(C#CC4(O)CCCCCC4)ccc31)[C@H](C(=O)N1CCc3cc(OC)c(OC)cc3C1)[C@H]1C(=O)O[C@H](c3ccccc3)[C@H](c3ccccc3)N1[C@@H]2c1ccc(O)cc1 1.27
O=C1O[C@@H](c2ccccc2)[C@@H](c2ccccc2)N2[C@@H](c3ccc(OCCO)cc3)[C@]3(C(=O)Nc4ccc(C#CCCO)cc43)[C@@H](C(=O)Nc3nc4ccccc4s3)[C@H]12 2.3
COCCCNC(=O)[C@@H]1c2ccccc2C(=O)N(C2CCCCC2)[C@H]1c1ccc(CO)cc1 0.416
C=CC[C@]1(C(=O)NCc2ccccc2)COC(c2ccc(OCCCO)cc2)=N1 0.553
CN(C)CCCNC(=O)[C@@]1(Cc2ccccc2I)c2ccccc2C(=O)N(Cc2ccccc2)[C@H]1c1ccc(CO)cc1 -0.206
COc1cccc(OC)c1C(=O)O[C@H]1[C@@H]2OC(=O)[C@H](Cc3cccc(Br)c3)C/C=C/C[C@@H](Cc3cccc(Br)c3)C(=O)O[C@H]2[C@@H](OC)O[C@@H]1CO -0.899
[N-]=[N+]=NCc1ccccc1C[C@]1(C(=O)NCc2ccccc2)N=C(c2ccc(OCCCO)cc2)O[C@H]1c1ccccc1CN=[N+]=[N-] 1.76
COCCOC(=O)N1C(=O)[C@@]2(c3cc(C#Cc4ccc(OC)cc4)ccc31)[C@H](c1ccc(OCCO)cc1)N1[C@H](c3ccccc3)[C@H](c3ccccc3)OC(=O)[C@H]1[C@@H]2C(=O)N1CCCCCCC1 0.543
Cc1ccc(S[C@]2(C(=O)NC3CC3)CC(=O)N(Cc3cc(C(F)(F)F)cc(C(F)(F)F)c3)[C@@H]2c2ccc(CO)cc2I)cc1 0.147
CC1(C)OC[C@@]23C=C(Br)[C@@H](C[C@H]12)[C@@]1(CO1)C3=O -0.68
CCOC(=O)C1=CC[C@@H](c2ccccc2)N(S(=O)(=O)c2ccc(C)cc2)[C@H]1C#N -0.355
COc1ccccc1CN1C(=O)c2ccccc2[C@](Cc2ccccc2I)(C(=O)NCCCN(C)C)[C@@H]1c1ccc(CO)cc1 -6.9
CCCC=C(CCC)[C@@H](NC(=O)c1ccco1)c1ccc(C(=O)OC)cc1 -1.68
CC(C)(C)OC(=O)CC[C@]1(C(N)=O)N=C(c2ccc(OCCCO)cc2)O[C@H]1c1ccccc1CN=[N+]=[N-] 0.434
COc1ccc(NN2C(C(O)c3cc(C(F)(F)F)cc(C(F)(F)F)c3)C=CC3C(=O)N(C4CCCCC4)C(=O)C32)cc1 (stereo unspecified) -0.523
COc1ccc(CCNC(=O)[C@@]2(C)c3ccccc3C(=O)N(Cc3cc(C(F)(F)F)cc(C(F)(F)F)c3)[C@H]2c2ccc(CO)cc2)cc1 1.28
CC(C)C(=C=CC[C@@H](O)c1ccc(OCCO)cc1)CCO 1.7
C=CCC(OC(C)=O)[C@@H]1[C@@H](N(Cc2cc3ccccc3o2)C(=O)c2ccc(-c3ccccc3)cc2)c2cc(OCCCO)ccc2N1C(=O)c1ccc2ccccc2n1 (stereo partly specified) 0.803
CC(C)c1ccc(NN2C(C(O)C(C)C)C=CC3C(=O)N(c4ccccc4)C(=O)C32)cc1 (stereo unspecified) -0.671
CCCC[C@H]1OB(O)C[C@H]2C1=C(COC)C[C@H]1C(=O)C=CC(=O)[C@H]12 0.685
COc1ccc([Si](C)(C)[C@H]2[C@H](CCn3cc([C@H](O)c4ccccc4)nn3)O[C@@]3(C(=O)N(c4ccccc4)c4ccccc43)[C@@H]2C)cc1 1.13
N#Cc1ccc(C(O)C2C=CC3C(=O)NC(=O)C3N2Nc2ccccn2)cc1 (stereo unspecified) 0.261
O=C1C2C=CC(C(O)c3cccs3)N(Nc3ccccc3)C2C(=O)N1c1ccccc1 (stereo unspecified) -0.597
